Measurements reported in PubChem BioAssay.
Calls of active or inactive are those of the source.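 The calls were made as follows, unless noted: active = efflux inhibition above 0.42, the validation set average plus 4 SD; inconclusive = no clear call, values can overlap the other calls; inactive = the rest.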

Assays:
[1] = inhibitors of CD8+ T cell-vesicle binding, pilot screen, LFA-1/ICAM-1 modulator project, MLPCN validation set, flow cytometry (AID 2523;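 active = response below a set limit, under 55% cells CD8-positive and vesicle-bound, and CD8 cells' 90th-percentile brightness under 279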;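 as to vesicle binding response: mean PE anti-B7-1 fluorescence of CD8+ cells relative to row control; 100% = QL9-loaded vesicles with DMSO vehicle in the same plate row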); conditions: 2C mouse CD8+ T cells, at 7 µM, stronger effect = lower value; double positive events: measured here: CD8+/vesicle+ event percentage
[2] = biological target: Integrin beta-1 (Homo sapiens) + Integrin alpha-4 (Homo sapiens) (UniProt P13612+P05556); assay: inhibition of HUTS-21 binding to VLA-4, pilot screen, VLA-4 allosteric modulator project, U937 cells, HUTS-21 mAb, flow cytometry, validation set (AID 2674;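 active = inhibition above 50%, about 3 SD of the validation set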;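 also: antibody binding induced by the VLA-4 ligand LDV present at three times its Kd; 0% = LDV ligand with antibody and no compound and 100% = antibody without LDV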); conditions: HUTS-21 LIBS mAb binding, at 6.7 µM, stronger effect = higher value, binding induced by LDV ligand
Integrin beta-1 (Homo sapiens) + Integrin alpha-4 (Homo sapiens), sequence (P05556 whole entry, looked up): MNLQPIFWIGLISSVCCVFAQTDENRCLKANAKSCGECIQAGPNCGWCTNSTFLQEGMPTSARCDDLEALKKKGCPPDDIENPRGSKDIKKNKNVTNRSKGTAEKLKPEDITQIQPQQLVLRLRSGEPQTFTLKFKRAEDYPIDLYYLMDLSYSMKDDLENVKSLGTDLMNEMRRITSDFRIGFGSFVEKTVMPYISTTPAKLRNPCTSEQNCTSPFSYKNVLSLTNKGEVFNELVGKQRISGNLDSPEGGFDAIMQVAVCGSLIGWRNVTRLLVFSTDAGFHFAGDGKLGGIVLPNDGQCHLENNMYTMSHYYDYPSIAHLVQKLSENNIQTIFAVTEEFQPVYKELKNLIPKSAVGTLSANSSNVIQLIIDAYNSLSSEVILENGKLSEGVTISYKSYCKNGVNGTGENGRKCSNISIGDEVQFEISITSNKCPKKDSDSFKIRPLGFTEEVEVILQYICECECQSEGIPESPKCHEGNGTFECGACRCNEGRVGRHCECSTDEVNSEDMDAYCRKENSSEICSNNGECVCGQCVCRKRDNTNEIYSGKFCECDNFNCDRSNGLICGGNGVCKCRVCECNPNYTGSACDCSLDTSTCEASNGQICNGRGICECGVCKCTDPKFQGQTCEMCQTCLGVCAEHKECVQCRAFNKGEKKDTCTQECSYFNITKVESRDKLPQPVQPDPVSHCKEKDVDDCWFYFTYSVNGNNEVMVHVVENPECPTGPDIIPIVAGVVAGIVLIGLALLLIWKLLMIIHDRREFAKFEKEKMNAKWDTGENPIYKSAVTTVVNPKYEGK
Integrin beta-1 (Homo sapiens) + Integrin alpha-4 (Homo sapiens), sequence (P13612 whole entry, looked up): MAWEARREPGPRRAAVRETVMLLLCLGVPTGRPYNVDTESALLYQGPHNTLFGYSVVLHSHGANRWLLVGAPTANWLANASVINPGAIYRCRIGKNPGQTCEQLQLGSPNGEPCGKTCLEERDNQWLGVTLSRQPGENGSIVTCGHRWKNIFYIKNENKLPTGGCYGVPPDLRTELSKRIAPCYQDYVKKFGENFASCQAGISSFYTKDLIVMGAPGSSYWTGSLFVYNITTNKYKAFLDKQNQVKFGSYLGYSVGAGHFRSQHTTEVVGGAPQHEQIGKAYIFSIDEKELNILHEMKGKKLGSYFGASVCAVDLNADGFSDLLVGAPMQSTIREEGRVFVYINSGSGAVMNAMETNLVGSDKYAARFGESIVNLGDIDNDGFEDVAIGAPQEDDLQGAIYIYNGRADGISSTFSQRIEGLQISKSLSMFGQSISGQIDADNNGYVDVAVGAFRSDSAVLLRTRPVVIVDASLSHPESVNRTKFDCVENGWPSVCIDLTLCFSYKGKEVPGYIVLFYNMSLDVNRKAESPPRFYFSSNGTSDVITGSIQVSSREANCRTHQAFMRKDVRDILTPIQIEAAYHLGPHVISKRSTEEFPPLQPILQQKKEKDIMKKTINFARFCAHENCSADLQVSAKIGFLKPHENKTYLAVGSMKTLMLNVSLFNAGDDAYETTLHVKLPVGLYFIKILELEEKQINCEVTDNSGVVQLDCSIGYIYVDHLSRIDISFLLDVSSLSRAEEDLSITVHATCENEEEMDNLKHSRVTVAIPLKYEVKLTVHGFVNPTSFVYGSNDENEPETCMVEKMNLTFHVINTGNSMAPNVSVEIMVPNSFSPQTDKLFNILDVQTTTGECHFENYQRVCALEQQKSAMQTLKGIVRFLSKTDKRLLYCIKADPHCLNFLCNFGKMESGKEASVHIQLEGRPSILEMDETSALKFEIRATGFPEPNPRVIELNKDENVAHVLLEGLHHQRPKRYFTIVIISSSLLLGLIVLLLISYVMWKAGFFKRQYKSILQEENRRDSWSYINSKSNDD

[3] = superoxide lowering in aged yeast cells, pilot screen, validation compound set (AID 2706;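 active = superoxide response below 65% of plate, a cut near 3 SD across the whole screen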;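 also: yeast exposed to compound for one week at 30 degrees C before staining; 100% = mean of all compound wells on the same plate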); conditions: S. cerevisiae aging, superoxide DHE fluorescence; at 10 µM, stronger effect = lower value
[4] = biological target: Beta-adrenergic receptor kinase 1 (Homo sapiens) (UniProt P25098); assay: GRK2 binders displacing RNA aptamer, biochemical, validation, human GRK2, bead flow cytometry (AID 488806;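 active = aptamer binding inhibition above 30%, about 3 SD of noise from non-fluorescent compounds; inactive = inhibition at or below 30%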); conditions: bead-bound GRK2, FAM-aptamer displacement, at 10 µM, stronger effect = higher value
Beta-adrenergic receptor kinase 1 (Homo sapiens), sequence (P25098 whole entry, looked up): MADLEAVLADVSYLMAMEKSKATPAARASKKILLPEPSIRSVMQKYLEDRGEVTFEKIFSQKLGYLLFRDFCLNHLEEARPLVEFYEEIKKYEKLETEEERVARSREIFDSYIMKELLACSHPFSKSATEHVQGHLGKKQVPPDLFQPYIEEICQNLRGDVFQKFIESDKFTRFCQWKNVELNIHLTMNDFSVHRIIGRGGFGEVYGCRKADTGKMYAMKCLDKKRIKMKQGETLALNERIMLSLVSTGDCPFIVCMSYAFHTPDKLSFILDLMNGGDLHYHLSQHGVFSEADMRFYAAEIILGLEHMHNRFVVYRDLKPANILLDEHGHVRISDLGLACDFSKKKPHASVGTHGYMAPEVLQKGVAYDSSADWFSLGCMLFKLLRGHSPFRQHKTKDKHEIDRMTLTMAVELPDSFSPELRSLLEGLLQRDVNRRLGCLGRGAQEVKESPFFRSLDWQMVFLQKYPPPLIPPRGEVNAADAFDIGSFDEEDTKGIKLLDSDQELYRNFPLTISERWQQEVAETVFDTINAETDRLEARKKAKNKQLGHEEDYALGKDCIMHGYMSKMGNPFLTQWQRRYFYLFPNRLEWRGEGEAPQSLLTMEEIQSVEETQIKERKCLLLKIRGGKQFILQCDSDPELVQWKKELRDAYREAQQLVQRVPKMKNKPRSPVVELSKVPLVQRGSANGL

[5] = biological target: Beta-2 adrenergic receptor (Homo sapiens) (UniProt P07550); assay: beta2AR agonists driving receptor internalization, pilot screen, cell-based, FAP fluorogen, flow cytometry, validation set (AID 504459;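 active = percent response above 42, roughly 3 SD of non-fluorescent test compounds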;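 also: agonist-driven loss of surface beta2AR via internalization measured by FAP dye flow cytometry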); conditions: Am2.2-beta2AR cells, FAP surface receptor flow cytometry; at 10 µM; stronger effect = higher value
Beta-2 adrenergic receptor (Homo sapiens), sequence (P07550 whole entry, looked up): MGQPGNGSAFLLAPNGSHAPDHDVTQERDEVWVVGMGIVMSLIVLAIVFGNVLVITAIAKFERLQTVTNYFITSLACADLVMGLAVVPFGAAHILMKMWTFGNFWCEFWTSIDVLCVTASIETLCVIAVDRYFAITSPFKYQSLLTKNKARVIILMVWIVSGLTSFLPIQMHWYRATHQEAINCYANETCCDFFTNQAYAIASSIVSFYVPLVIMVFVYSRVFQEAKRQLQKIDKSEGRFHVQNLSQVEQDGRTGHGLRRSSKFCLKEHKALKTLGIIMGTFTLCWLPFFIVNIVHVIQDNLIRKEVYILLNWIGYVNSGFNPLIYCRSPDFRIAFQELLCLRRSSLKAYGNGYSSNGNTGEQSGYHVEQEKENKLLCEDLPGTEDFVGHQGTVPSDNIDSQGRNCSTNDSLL

[6] = biological target: AP-2 complex subunit beta (Homo sapiens) (UniProt P63010); assay: inhibitors of arrestin peptide binding to AP2, pilot screen, biochemical, validation set, GST-AP2 beads, flow cytometry (AID 504541;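 active = inhibition above 54%, about 3 SD of non-fluorescent compounds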;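 also: AP2 carries R879A mutation and is captured from E. coli lysate; bead-bound FITC arrestin peptide fluorescence measuring arrestin peptide binding to AP2; 0% = DMSO wells and 100% = excess unlabeled arrestin peptide control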); conditions: FITC arrestin peptide, at 10 µM, stronger effect = higher value, AP2 beta2 appendage fragment, R879A mutant
AP-2 complex subunit beta (Homo sapiens), sequence (P63010 whole entry, looked up, the tested form may be a part, one chain of several): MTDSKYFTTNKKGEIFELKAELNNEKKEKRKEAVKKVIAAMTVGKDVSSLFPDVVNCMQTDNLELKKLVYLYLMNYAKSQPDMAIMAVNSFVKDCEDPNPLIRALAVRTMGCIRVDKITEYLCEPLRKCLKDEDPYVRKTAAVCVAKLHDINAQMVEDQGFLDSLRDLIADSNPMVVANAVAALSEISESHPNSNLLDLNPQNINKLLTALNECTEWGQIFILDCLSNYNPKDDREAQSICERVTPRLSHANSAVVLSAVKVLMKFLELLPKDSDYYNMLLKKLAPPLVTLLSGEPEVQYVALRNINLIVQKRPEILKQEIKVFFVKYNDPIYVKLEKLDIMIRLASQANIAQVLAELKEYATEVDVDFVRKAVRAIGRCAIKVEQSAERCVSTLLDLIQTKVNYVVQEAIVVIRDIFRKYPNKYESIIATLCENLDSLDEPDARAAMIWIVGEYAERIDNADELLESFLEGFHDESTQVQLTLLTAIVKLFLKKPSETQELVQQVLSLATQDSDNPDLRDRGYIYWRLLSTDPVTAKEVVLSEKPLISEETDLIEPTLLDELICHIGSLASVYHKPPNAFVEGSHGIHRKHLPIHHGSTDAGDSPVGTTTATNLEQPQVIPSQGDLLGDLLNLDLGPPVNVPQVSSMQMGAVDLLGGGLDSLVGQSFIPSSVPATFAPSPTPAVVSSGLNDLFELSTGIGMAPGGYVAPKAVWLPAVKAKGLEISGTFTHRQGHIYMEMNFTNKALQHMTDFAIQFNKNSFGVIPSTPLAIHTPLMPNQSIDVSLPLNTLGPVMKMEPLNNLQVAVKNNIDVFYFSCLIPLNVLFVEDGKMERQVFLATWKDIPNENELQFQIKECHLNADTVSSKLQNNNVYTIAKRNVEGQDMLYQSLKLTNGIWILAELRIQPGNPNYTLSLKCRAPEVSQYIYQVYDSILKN

[7] = yeast V-ATPase proton transport modulators, S. cerevisiae, pHLuorin, HTS validation (AID 504600; in the data active = response above about 15%;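 also: plate controls were DMSO for no effect and reference compound for full effect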); conditions: S. cerevisiae pHLuorin cytosolic pH, at 10 µM, stronger effect = higher value
[8] = test system: anti-desmoglein-3 scFv antibody binding to human DSG3; assay: inhibitors of anti-DSG3 scFv binding to DSG3, pilot screen, biochemical, validation compound set, bead-based, flow cytometry (AID 588368;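 active = binding below the plate cutoff, the plate median minus 3 SD, with a reading above zero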;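 also: signal is the median channel fluorescence of bead-bound GFP antibody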); conditions: Protein G beads, DSG3-Fc, scFv-GFP binding, at 10 µM, stronger effect = lower value
[9] = inhibitors of fungal efflux pumps CDR1, CDR2, MDR1, pilot screen, validation compound set, multiplex, phenotypic (AID 588506);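 also: Nile Red retained in cells so higher fluorescence means more efflux inhibition; 0 = negative control wells and 1 = enniatin B 25 µM full block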; conditions: S. cerevisiae pump-expressing triplex, Nile Red efflux flow cytometry; at 10 µM; stronger effect = higher value; the pumps come from Candida albicans
[10] = biological target: ATP-binding cassette sub-family B member 6 (Homo sapiens) (UniProt Q9NP58); assay: ABCB6 transporter inhibitors, pilot screen, K562-ABCB6 cells, flow cytometry, validation set (AID 588550;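 active = inhibition above the screen-wide mean plus 3 SD, about 51%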;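 also: 0% = DMSO wells and 100% = benzethonium chloride 70 µM positive control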); conditions: K562-ABCB6 porphyrin accumulation, 1 h, at 10 µM, stronger effect = higher value
ATP-binding cassette sub-family B member 6 (Homo sapiens), sequence (Q9NP58 whole entry, looked up): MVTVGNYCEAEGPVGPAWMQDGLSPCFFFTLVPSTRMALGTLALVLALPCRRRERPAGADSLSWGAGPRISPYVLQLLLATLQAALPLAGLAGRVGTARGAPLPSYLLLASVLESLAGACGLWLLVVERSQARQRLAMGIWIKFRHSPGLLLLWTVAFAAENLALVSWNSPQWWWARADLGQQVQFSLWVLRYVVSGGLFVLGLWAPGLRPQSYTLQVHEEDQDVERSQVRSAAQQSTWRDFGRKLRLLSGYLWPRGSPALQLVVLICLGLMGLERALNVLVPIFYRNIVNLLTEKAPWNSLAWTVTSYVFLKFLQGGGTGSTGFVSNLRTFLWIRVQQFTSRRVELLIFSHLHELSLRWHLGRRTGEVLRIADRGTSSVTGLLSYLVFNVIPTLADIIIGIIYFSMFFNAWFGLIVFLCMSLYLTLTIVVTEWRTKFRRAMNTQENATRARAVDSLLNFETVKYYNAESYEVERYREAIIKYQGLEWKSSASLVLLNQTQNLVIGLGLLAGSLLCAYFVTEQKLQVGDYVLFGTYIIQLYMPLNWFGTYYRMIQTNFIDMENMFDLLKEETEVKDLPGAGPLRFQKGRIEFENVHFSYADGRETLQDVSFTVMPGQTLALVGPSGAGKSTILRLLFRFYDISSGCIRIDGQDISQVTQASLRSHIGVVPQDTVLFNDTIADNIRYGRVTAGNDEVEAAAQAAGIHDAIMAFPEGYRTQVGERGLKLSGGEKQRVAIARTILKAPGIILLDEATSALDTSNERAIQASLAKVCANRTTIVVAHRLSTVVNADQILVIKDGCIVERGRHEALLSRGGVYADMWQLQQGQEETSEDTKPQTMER

[11] = promoters of myeloid differentiation in arrested cells, primary screen, cell-based, GFP/MAC1 double positive, flow cytometry, validation set (AID 588685;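 active = differentiation response of at least 50%, scaled between solvent and reference control, from cells with both markers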;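 also: compound exposure lasts four days before antibody staining and flow analysis; 0% = DMSO wells and 100% = 5 µM fulvestrant positive control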); conditions: ER-HoxA9 marrow cells, stronger effect = higher value, normalized: vehicle 0, fulvestrant 100

O=C(/C=C/c1ccco1)NCc1ccc2c(c1)OCO2
63%: double positive events [1]
inactive: vesicle binding response [1] 260% | inhibition [2] -3.16% | superoxide response (% of plate) [3] 101% | aptamer binding inhibition [4] 0% | response [5] -2.38% | inhibition [6] -3% | response [7] 1.08% | binding (% of control) [8] 94.7% | efflux inhibition (fraction of control) [9] 0.19 | inhibition [10] 8% | differentiation response [11] -10.4%

CC(=O)OCC(=O)[C@@]1(OC(C)=O)[C@@H](C)C[C@H]2[C@@H]3C[C@H](F)C4=CC(=O)C=C[C@]4(C)[C@@]3(F)[C@@H](O)C[C@@]21C
inactive: vesicle binding response [1] 157% | inhibition [2] -11.8% | superoxide response (% of plate) [3] 97.6% | aptamer binding inhibition [4] -1% | response [5] 5.99% | inhibition [6] 1.66% | response [7] -2.14% | binding (% of control) [8] 103% | efflux inhibition (fraction of control) [9] -0.015 | inhibition [10] -2% | differentiation response [11] 4.2%
61.9%: double positive events [1]

CCn1cc(C(=O)O)c(=O)c2cc(F)c(N3CCNCC3)cc21
inactive: vesicle binding response [1] 276% | inhibition [2] 14.2% | superoxide response (% of plate) [3] 104% | aptamer binding inhibition [4] 2% | response [5] 29.6% | inhibition [6] 5.87% | response [7] 7.15% | binding (% of control) [8] 98% | efflux inhibition (fraction of control) [9] 0 | inhibition [10] 2% | differentiation response [11] 10.8%
70.1%: double positive events [1]

CC(C)(C)C(=O)NC(=S)Nc1sc2c(c1C(N)=O)CCC2
inactive: vesicle binding response [1] 119% | inhibition [2] -4.52% | superoxide response (% of plate) [3] 109% | aptamer binding inhibition [4] 2% | response [5] 7.03% | inhibition [6] 2.56% | response [7] -1.19% | binding (% of control) [8] 96.6% | efflux inhibition (fraction of control) [9] -0.24 | inhibition [10] 4% | differentiation response [11] -29.6%
60.2%: double positive events [1]

COc1ccc(Cl)cc1C(=O)NCCc1ccc(S(=O)(=O)NC(=O)NC2CCCCC2)cc1
60.4%: double positive events [1]
inactive: vesicle binding response [1] 155% | inhibition [2] -10.5% | superoxide response (% of plate) [3] 114% | aptamer binding inhibition [4] 4% | response [5] -18.8% | inhibition [6] 3.88% | response [7] -2.06% | binding (% of control) [8] 101% | efflux inhibition (fraction of control) [9] -0.28 | inhibition [10] 8% | differentiation response [11] -10.4%

C=CCNC(=S)N1CCc2c([nH]c3ccccc23)C1C (configuration not stated)
inactive: vesicle binding response [1] 194% | inhibition [2] 15.1% | superoxide response (% of plate) [3] 99% | aptamer binding inhibition [4] -3% | response [5] -13% | inhibition [6] -13.8% | response [7] 2.11% | binding (% of control) [8] 102% | efflux inhibition (fraction of control) [9] -0.09 | inhibition [10] 15% | differentiation response [11] -11.9%
60.6%: double positive events [1]

CN(C)CCCNc1ncnc2c1cnn2-c1ccccc1
inactive: vesicle binding response [1] 336% | inhibition [2] 16% | superoxide response (% of plate) [3] 94.4% | aptamer binding inhibition [4] -2% | response [5] 8.67% | inhibition [6] -0.95% | response [7] 1.69% | binding (% of control) [8] 97% | efflux inhibition (fraction of control) [9] 0.12 | inhibition [10] 12% | differentiation response [11] 23.2%
70.3%: double positive events [1]

O=C(NCCc1cccc(F)c1)[C@@H]1CSC2c3ccccc3C(=O)N21 (some centres not stated)
inactive: vesicle binding response [1] 251% | inhibition [2] 5.03% | superoxide response (% of plate) [3] 97.1% | aptamer binding inhibition [4] 5% | response [5] 1.99% | inhibition [6] -1.7% | response [7] 0.26% | binding (% of control) [8] 101% | efflux inhibition (fraction of control) [9] 0.12 | inhibition [10] 7% | differentiation response [11] 2.4%
63.2%: double positive events [1]

Cc1cc(C(=O)NC(CC(C)C)C(=O)O)cc(C)c1[N+](=O)[O-] (configuration not stated)
61.7%: double positive events [1]
inactive: vesicle binding response [1] 204% | inhibition [2] -2.43% | superoxide response (% of plate) [3] 96.9% | aptamer binding inhibition [4] 4% | response [5] 1% | inhibition [6] 1.45% | response [7] -4.26% | binding (% of control) [8] 99% | efflux inhibition (fraction of control) [9] -0.12 | inhibition [10] 17% | differentiation response [11] -10.4%

COc1ccc2c(c1OC)C(=O)NC(C)=C(C(=O)OC(C)(C)C)C2O (configuration not stated)
inactive: vesicle binding response [1] 192% | inhibition [2] 5.03% | superoxide response (% of plate) [3] 97.2% | aptamer binding inhibition [4] 4% | response [5] 7.52% | inhibition [6] -5.16% | response [7] 1.16% | binding (% of control) [8] 103% | efflux inhibition (fraction of control) [9] 0.01 | inhibition [10] 7%
active: differentiation response [11] 56.8%
62.8%: double positive events [1]

CC(=O)OCC(OC(C)=O)C(OC(C)=O)C(OC(C)=O)C(=O)Nc1cccc(C)c1 (configuration not stated)
59.9%: double positive events [1]
inactive: vesicle binding response [1] 153% | inhibition [2] -4.52% | superoxide response (% of plate) [3] 110% | aptamer binding inhibition [4] 3% | response [5] 4.29% | inhibition [6] -4.4% | response [7] 1.1% | binding (% of control) [8] 97% | efflux inhibition (fraction of control) [9] -0.1 | inhibition [10] 2% | differentiation response [11] -10.4%
